# Results as given in the supplement of paper PMC8728848.
# The full list was thinned out, with the strongest signals kept by preference.
# B1: cFel (Cyprinus carpio), P68512 (protein)
# chain: LDCTVIDGNLKQIDAGSGSVVGVNNLNETFVLIDNVFTKISGSLKHFSVGPAGQLGVNTANNIFKYQSGGFVQLAGLLKQVDAGGDQIIAGVNMYDDIYCLNMDANNKWPSSNTPWVQINGKLKYYSCGPYSCWGVNSNDQIFIMKDVSSNVCSGSGSFINIPGLLSMIEVATDGSVFGVNSQGNLYQRTGVTRSKPDGTDWISMVACPNGHKHVSFDLGVLWLVCVDGSIRKCILTD
# Columns and labels:
# Assay in all cases: glycan array binding signal (z-score within array); higher = stronger binding
# Conditions in all cases: glycan notation: IUPAC condensed, linker removed
# [1] = biological target: Fuc(a1-2)Gal(b1-3)GlcNAc(b1-2)Man(a1-3)[Fuc(a1-2)Gal(b1-3)GlcNAc(b1-2)Man(a1-6)]Man(b1-4)GlcNAc(b1-4)[Fuc(a1-6)]GlcNAc
# Summary of the method: (§1)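 Glycan array data came from 3228 arrays in the Consortium for Functional Glycomics database, and only arrays with an available protein sequence were kept. Glycan names were put into IUPAC-condensed notation, and columns mapping to the same glycan were averaged. The binding signal is a within-array Z-score, averaged across arrays of one protein sequence run at different concentrations or buffers and across linkers. A negative Z-score can be read as non-binding.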
# [2] = biological target: Fuc(a1-2)Gal(b1-4)[Fuc(a1-3)]GlcNAc
# Summary of the method: as §1
# [3] = biological target: Fuc(a1-2)Gal(b1-4)[Fuc(a1-3)]GlcNAc(b1-2)Man(a1-3)[Fuc(a1-2)Gal(b1-4)[Fuc(a1-3)]GlcNAc(b1-2)Man(a1-6)]Man(b1-4)GlcNAc(b1-4)[Fuc(a1-6)]GlcNAc
# Summary of the method: as §1
# Fuc(a1-2)[Gal(a1-3)]Gal = biological target: Fuc(a1-2)[Gal(a1-3)]Gal
# Summary of the method: as §1
# [4] = biological target: Fuc(a1-2)[GalNAc(a1-3)]Gal(b1-3)GlcNAc(b1-2)Man(a1-3)[Fuc(a1-2)[GalNAc(a1-3)]Gal(b1-3)GlcNAc(b1-2)Man(a1-6)]Man(b1-4)GlcNAc(b1-4)GlcNAc
# Summary of the method: as §1
# [5] = biological target: Fuc(a1-2)[GalNAc(a1-3)]Gal(b1-3)GlcNAc(b1-2)Man(a1-3)[Fuc(a1-2)[GalNAc(a1-3)]Gal(b1-3)GlcNAc(b1-2)Man(a1-6)]Man(b1-4)GlcNAc(b1-4)[Fuc(a1-6)]GlcNAc
# Summary of the method: as §1
# [6] = biological target: Fuc(a1-2)[GalNAc(a1-3)]Gal(b1-3)GlcNAc(b1-6)GalNAc
# Summary of the method: as §1
# [7] = biological target: Fuc(a1-3)[Gal(b1-4)]GlcNAc6S
# Summary of the method: as §1
# [8] = biological target: Gal(a1-3)Gal(b1-3)GlcNAc(b1-2)Man
# Summary of the method: as §1
# [9] = biological target: Gal(a1-4)Gal(b1-4)GlcNAc(b1-2)Man(a1-3)[Gal(a1-4)Gal(b1-4)GlcNAc(b1-2)Man(a1-6)]Man(b1-4)GlcNAc(b1-4)GlcNAc
# Summary of the method: as §1
# Gal(b1-3)Gal = biological target: Gal(b1-3)Gal
# Summary of the method: as §1
# [10] = biological target: Gal(b1-3)GlcNAc(b1-2)Man(a1-3)[Gal(b1-3)GlcNAc(b1-2)Man(a1-6)]Man(b1-4)GlcNAc(b1-4)[Fuc(a1-6)]GlcNAc
# Summary of the method: as §1
# [11] = biological target: Gal(b1-3)GlcNAc(b1-2)Man(a1-3)[GlcNAc(b1-4)][Gal(b1-3)GlcNAc(b1-2)Man(a1-6)]Man(b1-4)GlcNAc(b1-4)GlcNAc
# Summary of the method: as §1
# [12] = biological target: Gal(b1-4)GalNAc(a1-3)[Fuc(a1-2)]Gal(b1-4)GlcNAc
# Summary of the method: as §1
# Gal(b1-4)GlcNAc(b1-2)Man = biological target: Gal(b1-4)GlcNAc(b1-2)Man
# Summary of the method: as §1
# [13] = biological target: Gal(b1-4)GlcNAc(b1-2)Man(a1-3)[GlcNAc(b1-2)Man(a1-6)]Man(b1-4)GlcNAc(b1-4)GlcNAc
# Summary of the method: as §1
# [14] = biological target: Gal(b1-4)GlcNAc(b1-2)[Gal(b1-4)GlcNAc(b1-4)]Man(a1-3)[Gal(b1-4)GlcNAc(b1-2)Man(a1-6)]Man(b1-4)GlcNAc(b1-4)GlcNAc
# Summary of the method: as §1
# [15] = biological target: Gal(b1-4)GlcNAc(b1-3)Gal(b1-4)GlcNAc(b1-2)Man(a1-3)[Gal(b1-4)GlcNAc(b1-3)Gal(b1-4)GlcNAc(b1-2)Man(a1-6)]Man(b1-4)GlcNAc(b1-4)[Fuc(a1-6)]GlcNAc
# Summary of the method: as §1
# [16] = biological target: Gal(b1-4)GlcNAc(b1-3)Gal(b1-4)GlcNAc(b1-3)Gal(b1-4)GlcNAc(b1-3)Gal(b1-4)GlcNAc(b1-2)Man(a1-3)[Gal(b1-4)GlcNAc(b1-3)Gal(b1-4)GlcNAc(b1-3)Gal(b1-4)GlcNAc(b1-3)Gal(b1-4)GlcNAc(b1-2)Man(a1-6)]Man(b1-4)GlcNAc(b1-4)[Fuc(a1-6)]GlcNAc
# Summary of the method: as §1
# [17] = biological target: Gal(b1-4)GlcNAc(b1-3)Gal(b1-4)GlcNAc(b1-3)Gal(b1-4)GlcNAc(b1-3)Gal(b1-4)GlcNAc(b1-3)Gal(b1-4)GlcNAc(b1-2)Man(a1-3)[Gal(b1-4)GlcNAc(b1-3)Gal(b1-4)GlcNAc(b1-3)Gal(b1-4)GlcNAc(b1-3)Gal(b1-4)GlcNAc(b1-3)Gal(b1-4)GlcNAc(b1-2)Man(a1-6)]Man(b1-4)GlcNAc(b1-4)[Fuc(a1-6)]GlcNAc
# Summary of the method: as §1
# [18] = biological target: Gal(b1-4)GlcNAc(b1-6)GalNAc
# Summary of the method: as §1
# Gal3S(b1-3)GalNAc = biological target: Gal3S(b1-3)GalNAc
# Summary of the method: as §1
# Gal3S(b1-3)GlcNAc = biological target: Gal3S(b1-3)GlcNAc
# Summary of the method: as §1
# Gal3S(b1-4)Glc = biological target: Gal3S(b1-4)Glc
# Summary of the method: as §1
# [19] = biological target: GalNAc(b1-3)Gal(a1-4)Gal(b1-4)GlcNAc
# Summary of the method: as §1
# GalNAc3S(b1-4)GlcNAc = biological target: GalNAc3S(b1-4)GlcNAc
# Summary of the method: as §1
# [20] = biological target: GlcNAc(a1-4)Gal(b1-4)GlcNAc(b1-3)Gal(b1-4)GlcNAc(b1-3)Gal(b1-4)GlcNAc
# Summary of the method: as §1
# [21] = biological target: GlcNAc(b1-2)[GlcNAc(b1-4)]Man(a1-3)[GlcNAc(b1-2)Man(a1-6)]Man(b1-4)GlcNAc(b1-4)GlcNAc
# Summary of the method: as §1
# [22] = biological target: GlcNAc(b1-2)[GlcNAc(b1-6)]Man(a1-6)[GlcNAc(b1-4)][GlcNAc(b1-2)Man(a1-3)]Man(b1-4)GlcNAc(b1-4)GlcNAc
# Summary of the method: as §1
# [23] = biological target: GlcNAc(b1-3)Gal(b1-4)GlcNAc(b1-6)[Gal(b1-3)]GalNAc
# Summary of the method: as §1
# GlcNAc(b1-3)Man = biological target: GlcNAc(b1-3)Man
# Summary of the method: as §1
# [24] = biological target: GlcNAc(b1-4)[GlcNAc(b1-6)]GalNAc
# Summary of the method: as §1
# [25] = biological target: Man(a1-3)[Man(a1-6)]Man(a1-6)[Man(a1-2)Man(a1-3)]Man(b1-4)GlcNAc(b1-4)GlcNAc
# Summary of the method: as §1
# [26] = biological target: Neu5Ac(a2-3)Gal(b1-3)GlcNAc(b1-2)[Neu5Ac(a2-3)Gal(b1-3)GlcNAc(b1-4)]Man(a1-6)[Neu5Ac(a2-3)Gal(b1-3)GlcNAc(b1-2)Man(a1-3)]Man(b1-4)GlcNAc(b1-4)GlcNAc
# Summary of the method: as §1
# [27] = biological target: Neu5Ac(a2-3)Gal(b1-4)GlcNAc(b1-2)Man(a1-3)[GlcNAc(b1-4)][Neu5Ac(a2-3)Gal(b1-4)GlcNAc(b1-2)Man(a1-6)]Man(b1-4)GlcNAc(b1-4)GlcNAc
# Summary of the method: as §1
# [28] = biological target: Neu5Ac(a2-3)Gal(b1-4)GlcNAc(b1-2)[Neu5Ac(a2-3)Gal(b1-4)GlcNAc(b1-4)]Man(a1-3)[GlcNAc(b1-4)][Neu5Ac(a2-3)Gal(b1-4)GlcNAc(b1-4)Man(a1-6)]Man(b1-4)GlcNAc(b1-4)GlcNAc
# Summary of the method: as §1
# [29] = biological target: Neu5Ac(a2-3)Gal(b1-4)GlcNAc(b1-6)GalNAc
# Summary of the method: as §1
# [30] = biological target: Neu5Ac(a2-3)Gal(b1-4)[Fuc(a1-3)]GlcNAc(b1-3)Gal(b1-4)[Fuc(a1-3)]GlcNAc(b1-3)Gal(b1-4)[Fuc(a1-3)]GlcNAc
# Summary of the method: as §1
# [31] = biological target: Neu5Ac(a2-6)Gal(b1-4)GlcNAc(b1-3)[Neu5Ac(a2-6)Gal(b1-4)GlcNAc(b1-6)]GalNAc
# Summary of the method: as §1
# [32] = biological target: Neu5Gc(a2-3)Gal(b1-3)GlcNAc
# Summary of the method: as §1
# [33] = biological target: Neu5Gc(a2-6)Gal(b1-4)GlcNAc
# Summary of the method: as §1
# Neu5Gc(a2-6)GalNAc = biological target: Neu5Gc(a2-6)GalNAc
# Summary of the method: as §1
binder,measurement,setting,value
B1,glycan array binding signal (z-score),[1],-0.998
same,glycan array binding signal (z-score),[2],0.152
same,glycan array binding signal (z-score),[3],3.47
same,glycan array binding signal (z-score),Fuc(a1-2)[Gal(a1-3)]Gal,2.61
same,glycan array binding signal (z-score),[4],0.309
same,glycan array binding signal (z-score),[5],3.12
same,glycan array binding signal (z-score),[6],2.93
same,glycan array binding signal (z-score),[7],0.043
same,glycan array binding signal (z-score),[8],0.809
same,glycan array binding signal (z-score),[9],-0.901
same,glycan array binding signal (z-score),Gal(b1-3)Gal,-0.479
same,glycan array binding signal (z-score),[10],-1.57
same,glycan array binding signal (z-score),[11],3.37
same,glycan array binding signal (z-score),[12],0.995
same,glycan array binding signal (z-score),Gal(b1-4)GlcNAc(b1-2)Man,0.263
same,glycan array binding signal (z-score),[13],0.271
same,glycan array binding signal (z-score),[14],3.29
same,glycan array binding signal (z-score),[15],-0.29
same,glycan array binding signal (z-score),[16],-0.084
same,glycan array binding signal (z-score),[17],1.98
same,glycan array binding signal (z-score),[18],1.54
same,glycan array binding signal (z-score),Gal3S(b1-3)GalNAc,-0.627
same,glycan array binding signal (z-score),Gal3S(b1-3)GlcNAc,-0.636
same,glycan array binding signal (z-score),Gal3S(b1-4)Glc,1.24
same,glycan array binding signal (z-score),[19],4.96
same,glycan array binding signal (z-score),GalNAc3S(b1-4)GlcNAc,-0.547
same,glycan array binding signal (z-score),[20],-0.344
same,glycan array binding signal (z-score),[21],-0.869
same,glycan array binding signal (z-score),[22],-0.817
same,glycan array binding signal (z-score),[23],1.15
same,glycan array binding signal (z-score),GlcNAc(b1-3)Man,3.22
same,glycan array binding signal (z-score),[24],-0.003
same,glycan array binding signal (z-score),[25],0.309
same,glycan array binding signal (z-score),[26],0.972
same,glycan array binding signal (z-score),[27],3.12
same,glycan array binding signal (z-score),[28],-0.578
same,glycan array binding signal (z-score),[29],-0.95
same,glycan array binding signal (z-score),[30],-1.09
same,glycan array binding signal (z-score),[31],3.16
same,glycan array binding signal (z-score),[32],2.89
same,glycan array binding signal (z-score),[33],-1.34
same,glycan array binding signal (z-score),Neu5Gc(a2-6)GalNAc,0.828
